Results reported in PubChem BioAssay (NCATS).
Inconclusive results are not listed. Calls of active or inactive are those of the source. Unless noted, calls follow the shape of the dose curve; as a rule, active = well fitted curve in the direction sought with a large enough effect; inconclusive = small, poorly fitted or top-dose-only effect, or another doubt; inactive = no such curve, though single readings can be large; an effect the other way counts as inactive or inconclusive.

Key:
[1] = biological target: Ferritin light chain (Equus caballus) (UniProt P02791); test: qHTS Validation Assay for Identification of Novel General Anesthetics (AID 2323); also: potency is read from the fitted curve at half-maximal effect
How it was run: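 Competitive displacement of profluorescent 1-aminoanthracene (1-AMA, 50% saturated solution in PBS) from 10 uM horse-spleen apoferritin. Compounds incubated 10 min at room temperature; fluorescence read at 380 nm excitation/535 nm emission, normalized to free 1-AMA and complex, fitted with four-parameter Hill equation.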

[2] = biological target: ATP-dependent DNA helicase Q1 (Homo sapiens) (UniProt P46063); test: qHTS Validation Assay for Inhibitors of RecQ-Like Dna Helicase 1 (RECQ1) (AID 2353); also: potency is read from the fitted curve at half-maximal effect
How it was run: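 RECQ1T1 50 nM; forked duplex (20 bp + 30-nt ss tails) 200 nM, ATP 2 mM final; pH 8.0, 2 mM MgCl2, 2.5 ug/ml poly(dI-dC); 15 min compound preincubation; discontinuous kinetic read over 2 h at RT.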

[3] = Cytometric Cell-Based qHTS for Inhibitors of the mTORC1 Signaling Pathway in MEF (Tsc2-/-, p53-/-) Cells (AID 2660);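 also: Tsc2 and p53 null MEFs carrying empty vector with compound for 24 h; percent of cells above a phospho-rpS6 to PI ratio cutoff in each well; series mostly up to about 38 µM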
How it was run: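 Readout: Alexa-488 phospho-rpS6 (Ser235/236) intensity divided by PI intensity, thresholded against 7.5 nM rapamycin wells and reported as % positive cells. PI cell count served as the viability measure. Compound exposure was 24 hrs at 37 degree Celsius.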

[4] = High Content Imaging Cell-Based qHTS for Inhibitors of the mTORC1 Signaling Pathway in MEF (Tsc2-/-, p53-/-) Cells (AID 2666);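 also: percent of cells scored positive for phospho-rpS6 Ser235/236 immunostaining by imaging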
How it was run: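 Tsc2-/-, p53-/- MEFs (empty-vector stable) grown in DMEM + 10% FBS were exposed to compounds for 24 hrs at 37 degree Celsius, fixed, and stained with Alexa-488 anti-phospho-rpS6 Ser235/236 plus Hoechst. Imaging gave the percentage of positive cells per well.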

[5] = High Content Imaging Cell-Based qHTS for Inhibitors of the mTORC1 Signaling Pathway in MEF Cells (AID 2667);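 also: Tsc2-/- p53-/- MEFs stably re-expressing wild-type Tsc2 exposed 24 h; series mostly up to about 38 µM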
How it was run: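 Tsc2-/-, p53-/- MEFs stably re-expressing WT Tsc2, grown in DMEM + 10% FBS, were treated with compounds for 24 hrs at 37 degree Celsius, fixed, and stained with Alexa-488 phospho-rpS6 Ser235/236 antibody plus Hoechst; results given as % positive cells.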

[6] = Cytometry Cell-Based qHTS for Inhibitors of the mTORC1 Signaling Pathway in MEF cells (AID 2668);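 also: Tsc2-/- p53-/- mouse embryonic fibroblasts stably re-expressing wild-type Tsc2; percent cells positive for phospho-rpS6 Ser235/236 relative to propidium iodide stain; series mostly up to about 38 µM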
How it was run: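 WT MEFs (Tsc2-/-, p53-/- stably re-expressing WT Tsc2) in DMEM + 10% FBS received compounds 24 hrs after plating, for 24 hrs at 37 degree Celsius. Fixed cells stained with Alexa-488 anti-phospho-rpS6 Ser235/236 and propidium iodide; laser-scanning cytometry read-out.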

[7] = Validation screen for small molecules that induce DNA re-replication in MCF 10A normal breast cells (AID 463097); also: nearly all actives have a fitted effect of over 60% in size
How it was run: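 Readout: Hoechst nuclear fluorescence intensity, 405 ex / 500-530 em, by scanning plate imager; re-replication scored as increase in nuclei with elevated DNA content. Cells exposed to compound 48 hr, 37 C, 5% CO2 beforehand.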

[8] = biological target: Tumor susceptibility gene 101 protein (Homo sapiens) (UniProt Q99816); test: qHTS Validation Assay for Iinhibitors of HIV-1 Budding by Blocking the Interaction of PTAP/TSG101 (AID 485342; calls by dose curve)
How it was run: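 Tsg101 binding domain (10 uM final) in pH 7.5 HEPES/NaCl/Tween 20/EDTA/TCEP buffer was mixed with pin-transferred compounds, then FITC-labeled PTAP peptide (50 nM final) was added; after 20 min at r.t., fluorescence polarization was read.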

[9] = qHTS Validation Assay to Find Inhibitors of Chronic Active B-Cell Receptor Signaling (AID 485345; active = well fitted curve in the direction sought with a large enough effect in the main read-out, with a control signal flat, not every such curve was filed as active)
How it was run: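 Read-out: ratio of filter-corrected green (IkappaBalpha fusion) to red (native) luciferase signal in doxycycline-induced TMD8 cells after 4 h at 37C. Titration spanned 46 uM–3 nM; Data were normalised to basal cells and 10 uM MG-132 wells.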

[10] = biological target: ATP-dependent 6-phosphofructokinase (Trypanosoma brucei brucei) (UniProt O15648); test: qHTS Validation Assay to Find Inhibitors of T. brucei phosphofructokinase (AID 485368)
How it was run: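 Inhibition derived from concentration-response curves of luminescence, ranked by r2, response size and curve class; the underlying reaction used 1.25 nM PFK, 0.1 mM ATP and 0.5 mM F6P, 45 min, room temperature.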

[11] = Quantitative high throughput screen for delayed death inhibitors of the malarial parasite plastid, 96 hour incubation (AID 488745); also: series mostly up to about 29 µM; nearly all actives have a fitted effect of over 70% in size
How it was run: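 Decreased firefly luciferase luminescence indicates inhibited growth of reporter-integrated P. falciparum after two generations (96 h, 37 C, 5% CO2). Infected erythrocytes at 0.1% parasitemia, 2% hematocrit, in Albumax-supplemented RPMI 1640.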

[12] = Quantitative high throughput screen for delayed death inhibitors of the malarial parasite plastid, 48 hour incubation (AID 488752); also: nearly all actives have a fitted effect of over 65% in size; also: potency is read from the fitted curve at half-maximal effect
How it was run: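 One-generation (48 h) growth assay: a decrease in luciferase signal from an integrated reporter in P. falciparum-infected red cells (0.1% parasitemia, 2% hematocrit) after compound exposure at 37 C indicates parasite inhibition.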

[13] = biological target: Thioredoxin reductase 1, cytoplasmic (Rattus norvegicus) (UniProt O89049); test: qHTS Assay for Substrates of Mammalian Selenoprotein Thioredoxin Reductase 1 (TrxR1) (AID 488772);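 also: series mostly up to about 57 µM; a drop in NADPH fluorescence below the no-compound background marks a TrxR1 substrate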
How it was run: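 In this dual-purpose format, potential substrates are identified from the first fluorescence read after selenite addition, not from the 8-minute delta. Rat enzyme is preincubated with NADPH and then with compound at ~22 deg C.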

[14] = biological target: Thioredoxin reductase 1, cytoplasmic (Rattus norvegicus) (UniProt O89049); test: qHTS Assay for Inhibitors of Mammalian Selenoprotein Thioredoxin Reductase 1 (TrxR1) (AID 488773); conditions: Potency: inhibition;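 also: drop in NADPH fluorescence over an 8 min run after selenite addition; series mostly up to about 57 µM; nearly all actives have a fitted effect of over 40% in size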
How it was run: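 Inhibition is scored from the loss of NADPH fluorescence between first and last reads of an 8-min kinetic run. Selenite (400 uM) was the substrate, added after 15 min compound preincubation at room temperature.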

[15] = biological target: Ubiquitin carboxyl-terminal hydrolase 2 (Homo sapiens) (UniProt O75604); test: qHTS Validation Assay for Inhibitors of Ubiquitin-specific Protease USP2a Using CHOP2 as the Reporter (AID 463106)
How it was run: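 Readout was coupled fluorescence (Ex 485/Em 531 nm), read 60 min after adding 25 nM final Ub-CHOP2 and 25 nM reporter substrate. Beforehand, 10 nM final USP2 core had 30 min at RT with compound in pH 8.0 buffer. Curves were fitted after normalization to NEM and flagged for artifacts using time-zero reads.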

[16] = biological target: Beta-2 adrenergic receptor (Homo sapiens) (UniProt P07550); test: qHTS validation assay of beta-arrestin-biased ligands of beta2-adrenergic receptor (AID 485366)
How it was run: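 Agonist activity is measured as luciferase luminescence downstream of beta-arrestin recruitment to recombinant beta2-AR in Tango cells. Exposure lasts 18 hr at 37 degrees C, and curves are categorized by r2, response size and activity.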

[17] = biological target: DNA polymerase III PolC-type (Bacillus subtilis (strain 168)) (UniProt P13267); test: qHTS Validation Assay for the Inhibitors of DNA Replication in Gram-Positive Bacteria (AID 485295);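 also: PicoGreen fluorescence of double-stranded DNA made on primed circular M13 template; series mostly up to about 57 µM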
How it was run: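 Reconstituted B. subtilis holoenzyme (Pol III, beta clamp, SSB, primase) was preincubated with compound at room temperature, then given single-stranded circular M13Gori plus dNTPs and NTPs. EDTA-containing PicoGreen stopped the reaction, and dsDNA product was read by fluorescence.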

[18] = biological target: Flap endonuclease 1 (Homo sapiens) (UniProt P39748); test: qHTS Validation Assay for the Inhibitors of Human Flap endonuclease 1 (FEN1) (AID 488816); also: potency is read from the fitted curve at half-maximal effect
How it was run: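 qHTS format: compounds and 10 nM FEN1 incubated 15 min at room temperature before adding 50 nM substrate. Cleavage followed by reads at 0 and 15 min; normalized data fitted to a four-parameter Hill curve.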

[19] = biological target: RecQ-like DNA helicase BLM (Homo sapiens) (UniProt P54132); test: qHTS Validation Assay for Inhibitors of Bloom's syndrome helicase (BLM) (AID 2364); also: potency is read from the fitted curve at half-maximal effect
How it was run: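 Forked 20-bp duplex substrate (200 nM, TAMRA/BHQ-2) plus 2 mM ATP added after 15 min compound preincubation with 50 nM enzyme, pH 8.0, poly(dI-dC) 2.5 ug/ml. Strand separation followed by fluorescence (525/598 nm) over 2 h, normalized to enzyme-free and DMSO controls.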

Measured: Potency

DNA polymerase III PolC-type (Bacillus subtilis (strain 168)), sequence (P13267 whole entry, looked up): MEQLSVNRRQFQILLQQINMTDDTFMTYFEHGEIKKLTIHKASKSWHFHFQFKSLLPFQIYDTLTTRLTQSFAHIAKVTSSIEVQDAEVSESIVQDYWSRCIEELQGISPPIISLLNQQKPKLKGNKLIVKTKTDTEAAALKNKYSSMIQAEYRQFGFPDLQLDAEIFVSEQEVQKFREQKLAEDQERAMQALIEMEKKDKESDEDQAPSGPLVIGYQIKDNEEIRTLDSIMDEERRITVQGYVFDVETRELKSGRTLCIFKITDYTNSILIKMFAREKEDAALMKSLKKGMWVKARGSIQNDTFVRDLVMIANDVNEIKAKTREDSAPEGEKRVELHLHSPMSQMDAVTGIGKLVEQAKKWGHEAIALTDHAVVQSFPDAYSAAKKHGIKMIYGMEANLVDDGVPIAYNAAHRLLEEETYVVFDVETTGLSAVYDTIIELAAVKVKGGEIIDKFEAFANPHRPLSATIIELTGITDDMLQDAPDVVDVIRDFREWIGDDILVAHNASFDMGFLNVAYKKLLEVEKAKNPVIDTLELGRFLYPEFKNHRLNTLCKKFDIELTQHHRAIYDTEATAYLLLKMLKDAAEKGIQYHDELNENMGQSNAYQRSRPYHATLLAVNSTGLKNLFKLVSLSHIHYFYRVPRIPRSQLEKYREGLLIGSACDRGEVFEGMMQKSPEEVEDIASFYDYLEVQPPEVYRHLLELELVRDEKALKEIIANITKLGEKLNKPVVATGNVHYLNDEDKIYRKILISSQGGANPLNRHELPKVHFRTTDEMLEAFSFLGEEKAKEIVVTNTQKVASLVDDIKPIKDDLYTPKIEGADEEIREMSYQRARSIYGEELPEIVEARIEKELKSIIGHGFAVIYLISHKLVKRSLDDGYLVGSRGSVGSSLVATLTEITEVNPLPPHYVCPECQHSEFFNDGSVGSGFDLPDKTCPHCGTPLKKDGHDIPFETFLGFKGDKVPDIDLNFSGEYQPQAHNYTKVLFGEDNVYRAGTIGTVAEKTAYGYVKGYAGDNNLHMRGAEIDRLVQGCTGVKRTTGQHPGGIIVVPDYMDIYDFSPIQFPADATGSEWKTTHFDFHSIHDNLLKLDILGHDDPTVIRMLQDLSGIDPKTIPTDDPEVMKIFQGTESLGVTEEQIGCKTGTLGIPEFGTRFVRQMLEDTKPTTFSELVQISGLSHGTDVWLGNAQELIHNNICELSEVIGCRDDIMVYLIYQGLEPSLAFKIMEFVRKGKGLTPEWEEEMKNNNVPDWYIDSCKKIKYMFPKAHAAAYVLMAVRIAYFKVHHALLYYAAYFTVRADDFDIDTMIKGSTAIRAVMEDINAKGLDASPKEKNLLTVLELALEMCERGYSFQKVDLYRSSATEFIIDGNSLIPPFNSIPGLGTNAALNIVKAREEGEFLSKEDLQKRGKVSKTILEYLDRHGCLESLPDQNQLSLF
Ferritin light chain (Equus caballus), sequence (P02791 2-175 limits assumed): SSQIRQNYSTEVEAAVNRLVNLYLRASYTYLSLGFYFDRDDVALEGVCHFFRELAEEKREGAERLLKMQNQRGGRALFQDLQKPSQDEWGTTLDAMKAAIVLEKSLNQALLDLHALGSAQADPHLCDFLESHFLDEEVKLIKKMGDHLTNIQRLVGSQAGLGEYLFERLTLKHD
Tumor susceptibility gene 101 protein (Homo sapiens), sequence (Q99816 whole entry, looked up, the tested form may be a part): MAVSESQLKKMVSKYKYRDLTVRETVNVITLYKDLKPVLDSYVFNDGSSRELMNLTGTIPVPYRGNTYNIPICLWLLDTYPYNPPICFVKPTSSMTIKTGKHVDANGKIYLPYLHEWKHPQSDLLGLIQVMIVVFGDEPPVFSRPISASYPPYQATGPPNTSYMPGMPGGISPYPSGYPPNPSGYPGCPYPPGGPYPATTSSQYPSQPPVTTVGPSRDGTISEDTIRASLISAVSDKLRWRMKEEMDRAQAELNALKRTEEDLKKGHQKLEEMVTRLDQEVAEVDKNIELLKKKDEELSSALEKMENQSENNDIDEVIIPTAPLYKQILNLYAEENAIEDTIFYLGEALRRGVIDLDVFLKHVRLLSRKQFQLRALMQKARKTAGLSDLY
Beta-2 adrenergic receptor (Homo sapiens), sequence (P07550 whole entry, looked up): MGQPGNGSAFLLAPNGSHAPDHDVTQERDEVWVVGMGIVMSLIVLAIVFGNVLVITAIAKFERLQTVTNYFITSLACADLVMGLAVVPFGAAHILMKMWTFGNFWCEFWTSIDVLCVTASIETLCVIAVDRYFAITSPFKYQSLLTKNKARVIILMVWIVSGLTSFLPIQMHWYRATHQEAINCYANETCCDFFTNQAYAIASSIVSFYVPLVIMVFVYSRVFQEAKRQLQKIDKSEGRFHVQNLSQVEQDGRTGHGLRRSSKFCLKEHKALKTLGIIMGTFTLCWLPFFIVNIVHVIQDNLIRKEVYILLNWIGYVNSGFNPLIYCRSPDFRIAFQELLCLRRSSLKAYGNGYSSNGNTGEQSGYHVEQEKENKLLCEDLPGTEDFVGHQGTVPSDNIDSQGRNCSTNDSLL
ATP-dependent DNA helicase Q1 (Homo sapiens), sequence (P46063 whole entry, looked up): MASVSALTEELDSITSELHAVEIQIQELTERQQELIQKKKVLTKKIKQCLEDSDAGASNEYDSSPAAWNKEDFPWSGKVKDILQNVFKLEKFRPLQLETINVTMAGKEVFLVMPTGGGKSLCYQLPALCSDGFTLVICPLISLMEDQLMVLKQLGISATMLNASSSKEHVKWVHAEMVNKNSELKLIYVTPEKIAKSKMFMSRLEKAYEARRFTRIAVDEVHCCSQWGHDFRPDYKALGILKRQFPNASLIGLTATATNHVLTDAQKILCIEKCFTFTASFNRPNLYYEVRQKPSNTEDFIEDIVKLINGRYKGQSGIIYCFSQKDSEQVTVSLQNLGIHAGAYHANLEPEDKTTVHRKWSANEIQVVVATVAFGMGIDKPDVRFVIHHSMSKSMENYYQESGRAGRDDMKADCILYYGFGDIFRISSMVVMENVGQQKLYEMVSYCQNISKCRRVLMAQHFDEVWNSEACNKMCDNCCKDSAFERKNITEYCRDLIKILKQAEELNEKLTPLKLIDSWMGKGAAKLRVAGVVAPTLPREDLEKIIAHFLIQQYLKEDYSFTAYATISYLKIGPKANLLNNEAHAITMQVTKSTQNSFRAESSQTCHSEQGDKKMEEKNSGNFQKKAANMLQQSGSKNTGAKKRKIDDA
Thioredoxin reductase 1, cytoplasmic (Rattus norvegicus), sequence (O89049 whole entry, looked up): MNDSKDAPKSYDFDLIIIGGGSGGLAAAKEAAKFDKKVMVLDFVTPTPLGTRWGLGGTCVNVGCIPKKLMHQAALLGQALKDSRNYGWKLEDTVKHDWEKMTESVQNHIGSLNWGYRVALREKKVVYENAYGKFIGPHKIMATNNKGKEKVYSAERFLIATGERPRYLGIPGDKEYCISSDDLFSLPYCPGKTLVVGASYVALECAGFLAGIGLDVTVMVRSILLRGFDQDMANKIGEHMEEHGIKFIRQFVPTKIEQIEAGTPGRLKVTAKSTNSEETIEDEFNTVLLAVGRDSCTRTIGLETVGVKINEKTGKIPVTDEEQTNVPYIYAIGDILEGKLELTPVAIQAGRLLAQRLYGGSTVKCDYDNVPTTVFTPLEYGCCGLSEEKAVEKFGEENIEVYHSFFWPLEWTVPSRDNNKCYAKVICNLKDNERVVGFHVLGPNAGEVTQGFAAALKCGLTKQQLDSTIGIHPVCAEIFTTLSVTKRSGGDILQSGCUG
RecQ-like DNA helicase BLM (Homo sapiens), sequence (P54132 whole entry, looked up): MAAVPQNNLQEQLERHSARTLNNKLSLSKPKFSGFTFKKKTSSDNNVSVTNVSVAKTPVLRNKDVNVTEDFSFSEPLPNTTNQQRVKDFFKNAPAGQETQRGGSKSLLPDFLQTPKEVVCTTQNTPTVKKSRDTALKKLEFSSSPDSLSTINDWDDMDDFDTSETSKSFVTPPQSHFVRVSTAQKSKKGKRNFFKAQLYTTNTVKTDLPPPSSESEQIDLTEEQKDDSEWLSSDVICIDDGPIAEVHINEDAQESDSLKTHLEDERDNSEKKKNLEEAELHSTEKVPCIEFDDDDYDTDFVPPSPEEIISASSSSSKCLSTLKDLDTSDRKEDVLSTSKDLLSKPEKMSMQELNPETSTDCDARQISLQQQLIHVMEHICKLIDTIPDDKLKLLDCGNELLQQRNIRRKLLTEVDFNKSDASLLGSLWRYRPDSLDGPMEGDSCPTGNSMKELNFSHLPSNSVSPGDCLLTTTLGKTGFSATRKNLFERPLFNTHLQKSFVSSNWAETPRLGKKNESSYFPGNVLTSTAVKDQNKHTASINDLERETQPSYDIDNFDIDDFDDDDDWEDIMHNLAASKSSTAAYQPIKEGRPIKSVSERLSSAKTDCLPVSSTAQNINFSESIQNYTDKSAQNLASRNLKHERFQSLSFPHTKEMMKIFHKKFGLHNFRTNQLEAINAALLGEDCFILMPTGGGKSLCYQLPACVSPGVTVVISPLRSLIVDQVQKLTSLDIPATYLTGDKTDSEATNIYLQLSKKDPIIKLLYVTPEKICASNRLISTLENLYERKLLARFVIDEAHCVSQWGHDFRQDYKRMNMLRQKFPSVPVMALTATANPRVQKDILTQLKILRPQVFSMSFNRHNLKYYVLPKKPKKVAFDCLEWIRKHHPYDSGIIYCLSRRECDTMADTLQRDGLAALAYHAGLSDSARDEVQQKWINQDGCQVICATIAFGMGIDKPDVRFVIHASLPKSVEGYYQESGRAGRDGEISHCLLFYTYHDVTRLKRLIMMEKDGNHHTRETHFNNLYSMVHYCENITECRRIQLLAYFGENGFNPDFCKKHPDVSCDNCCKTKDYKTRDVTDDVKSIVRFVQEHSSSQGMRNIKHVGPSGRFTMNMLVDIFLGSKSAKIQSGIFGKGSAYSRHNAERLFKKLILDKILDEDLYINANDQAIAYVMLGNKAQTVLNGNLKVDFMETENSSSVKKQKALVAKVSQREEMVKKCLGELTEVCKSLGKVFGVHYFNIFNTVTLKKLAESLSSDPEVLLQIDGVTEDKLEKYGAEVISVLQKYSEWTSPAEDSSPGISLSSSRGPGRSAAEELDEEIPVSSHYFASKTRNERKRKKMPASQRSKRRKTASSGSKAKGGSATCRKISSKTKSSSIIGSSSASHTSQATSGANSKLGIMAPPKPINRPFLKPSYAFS

CC(C)Cc1ccc(C(C)C(=O)O)cc1 (stereo not given)
not listed: [15] | [16] | [17] | [18] | [19]
inactive: all other assays above

CN1CCN(C2=Nc3cc(Cl)ccc3Nc3ccccc32)CC1
not listed: [4] | [11] | [12] | [13] | [17] | [18] | [19]
inactive: all other assays above

CN1C(C(=O)Nc2ccccn2)=C(O)c2ccccc2S1(=O)=O
not listed: [3] | [9] | [10] | [11] | [19]
inactive: all other assays above

O=C1c2c(O)ccc(O)c2C(=O)c2c(NCCNCCO)ccc(NCCNCCO)c21
active: [1] 17.8 µM | [2] 3.16 µM | [19] 20 µM | [12] 2.08 µM | [18] 2.99 µM
inactive: [5] | [7] | [8] | [16] | [13]

COc1ccccc1OCC(O)CN1CCN(CC(=O)Nc2c(C)cccc2C)CC1 (stereo not given)
not listed: [4] | [9] | [11] | [13] | [16] | [19]
inactive: all other assays above

COc1ccc2[nH]cc(CCNC(C)=O)c2c1
not listed: [10] | [11] | [19]
inactive: all other assays above

NCCS(=O)(=O)O
not listed: [14] | [17] | [19]
inactive: all other assays above

COc1nc(C)nc(Cl)c1NC1=NCCN1
not listed: [3] | [14] | [19]
inactive: all other assays above

CN1CCN(CCCN2c3ccccc3Sc3ccc(Cl)cc32)CC1
inactive: [1] | [2] | [19] | [15] | [17] | [8] | [13] | [14] | [18]

CC(C)NCC(O)COc1ccc(CCOCC2CC2)cc1 (stereo not given)
not listed: [4] | [11] | [16] | [17] | [19]
inactive: all other assays above

NC(=O)NO
not listed: [11] | [13] | [19]
inactive: all other assays above

CC12CC3CC(C)(C1)CC(N)(C3)C2
not listed: [4] | [6] | [11] | [14] | [16] | [17] | [18] | [19]
inactive: all other assays above

CS(=O)(=O)Nc1ccc([N+](=O)[O-])cc1Oc1ccccc1
not listed: [10] | [11] | [14] | [17] | [18] | [19]
inactive: all other assays above

COc1ccc(CCN(C)CCCC(C#N)(c2ccc(OC)c(OC)c2)C(C)C)cc1OC (stereo not given)
inactive: [1] | [2] | [19] | [6] | [7] | [8]
